According to PubChem BioAssay (EPA / NIEHS):
Several values for one entry are separate records, joined by “and”; a condition that tells them apart may be missing. Equal values may be shown once. Activity calls are given as the source filed them. How the source made its calls: active means hit-call score of the fitted dose curve at least 0.9, where 1 is the maximum; inactive means score below 0.9.

Experiments:
[1] = read-out: Monocyte Chemoattractant Protein-1 (MCP1), CCL2 (gene 6347); test: BSK_3C_MCP1: BioMAP Diversity Plus: 3C Assay for Monocyte Chemoattractant Protein-1 (MCP1) Biomarker Activity (AID 2283017); details: primary human endothelial cells (HUVEC); actives raise or lower the signal
Summary of the method: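 MCP-1 was measured by ELISA 24 h after dosing in primary HUVEC 3C cultures and fitted in both directions relative to DMSO; cytotoxicity was checked by SRB total-protein staining in parallel wells.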

[2] = read-out: Interleukin-8 (IL8), CXCL8 (gene 3576); test: BSK_3C_IL8: BioMAP Diversity Plus: 3C Assay for Interleukin-8 (IL8) Biomarker Activity (AID 2283020); details: primary human endothelial cells (HUVEC); actives raise or lower the signal
Summary of the method: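 IL-8 was measured by ELISA in HUVEC cultures 24 h after chemical dosing, with gain or loss of signal fitted relative to DMSO. Parallel SRB total-protein staining tracked overt cytotoxicity.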

[3] = read-out: Monokine induced gamma interferon (MIG), CXCL9 (gene 4283); test: BSK_3C_MIG: BioMAP Diversity Plus: 3C Assay for Monokine induced gamma interferon (MIG) Biomarker Activity (AID 2283021); details: primary human endothelial cells (HUVEC); actives raise or lower the signal;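 on AC50: MIG protein level measured by immunoassay in the treated endothelial cultures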
Summary of the method: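 ELISA measurement of MIG in human umbilical vein endothelial cells 24 h after treatment. Cytotoxicity tracked by SRB staining in parallel cultures; gain or loss of signal fitted relative to DMSO.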

[4] = BSK_3C_SRB: Viability Assessment in the BioMAP Diversity Plus: 3C Assay (AID 2283023); details: primary human endothelial cells (HUVEC);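 further: fitted both ways against DMSO so a hit may be signal rise or drop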
Summary of the method: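 Cytotoxicity readout in parallel HUVEC 3C cultures: after 24 h compound exposure, cells fixed with 10% TCA, stained with 0.1% SRB and read at 560 nm. Gain or loss relative to DMSO fitted.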

[5] = read-out: Matrix Metallopeptidase 1 (MMP1), MMP1 (gene 4312); test: BSK_BE3C_MMP1: BioMAP Diversity Plus: BE3C Assay for Matrix Metallopeptidase 1 (MMP1) Biomarker Activity (AID 2283024); details: primary human bronchial epithelial cells; actives raise or lower the signal
Summary of the method: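 ELISA measurement of MMP-1 after 24 h compound exposure of primary human bronchial epithelial cells. Changes in either direction fitted relative to DMSO; parallel SRB staining checked overt cytotoxicity.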

[6] = BSK_4H_SRB: Viability Assessment in the BioMAP Diversity Plus: 4H Assay (AID 2283027); details: primary human endothelial cells (HUVEC);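 further: cells exposed to compound for 24 h before staining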;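 on AC50: curves fitted both ways versus DMSO so AC50 may be loss or gain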
Summary of the method: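 HUVEC, 24 h post-dose; 10% TCA fix, 0.1% SRB stain, A560 nm. Total protein = overt cytotoxicity, parallel to biomarker read. Bidirectional fit vs DMSO baseline.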

[7] = BSK_BE3C_SRB: Viability Assessment in the BioMAP Diversity Plus: BE3C Assay (AID 2283028); details: primary human bronchial epithelial cells;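 on AC50: fitted both ways so AC50 may mark signal gain or loss versus DMSO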
Summary of the method: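 Cytotoxicity read-out: SRB (0.1%) staining of TCA-fixed (10%) human lung bronchial epithelial cells, absorbance 560 nm, 24 h post-dosing. Curves fitted both directions relative to DMSO.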

[8] = read-out: Urokinase-type plasminogen activator receptor (uPAR), PLAUR (gene 5329); test: BSK_4H_uPAR: BioMAP Diversity Plus: 4H Assay for Urokinase-type plasminogen activator receptor (uPAR) Biomarker Activity (AID 2283030); details: primary human endothelial cells (HUVEC); actives raise or lower the signal
Summary of the method: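 uPAR level read by ELISA on HUVEC cultures (BioMAP 4H) 24 h post-dosing, analyzed for gain or loss relative to DMSO. Parallel SRB staining assessed overt cytotoxicity.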

[9] = read-out: Vascular cell adhesion molecule 1 (VCAM1), VCAM1 (gene 7412); test: BSK_4H_VCAM1: BioMAP Diversity Plus: 4H Assay for Vascular cell adhesion molecule 1 (VCAM1) Biomarker Activity (AID 2283033); details: primary human endothelial cells (HUVEC); actives raise or lower the signal
Summary of the method: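 VCAM-1 ELISA read 24 h after chemical dosing of HUVEC in the BioMAP 4H system, with gain or loss of signal fitted relative to DMSO. Parallel SRB staining (560 nm) checked overt cytotoxicity.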

[10] = read-out: Interferon-gamma inducible Protein 10 (IP10), CXCL10 (gene 3627); test: BSK_BE3C_IP10: BioMAP Diversity Plus: BE3C Assay for Interferon-gamma inducible Protein 10 (IP10) Biomarker Activity (AID 2283034); details: primary human bronchial epithelial cells; actives raise or lower the signal
Summary of the method: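 IP-10 quantified by ELISA in human primary bronchial epithelial cell cultures at 24 hours post-dosing. Gain or loss of signal fitted relative to DMSO; parallel SRB staining assessed overt cytotoxicity.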

[11] = read-out: Monokine induced gamma interferon (MIG), CXCL9 (gene 4283); test: BSK_BE3C_MIG: BioMAP Diversity Plus: BE3C Assay for Monokine induced gamma interferon (MIG) Biomarker Activity (AID 2283035); details: primary human bronchial epithelial cells; actives raise or lower the signal
Summary of the method: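 Dose cells (human primary bronchial epithelial), incubate 24 h, quantify MIG by ELISA, then fit concentration–response in both directions relative to DMSO control.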

[12] = read-out: Urokinase-type plasminogen activator receptor (uPAR), PLAUR (gene 5329); test: BSK_BE3C_uPAR: BioMAP Diversity Plus: BE3C Assay for Urokinase-type plasminogen activator receptor (uPAR) Biomarker Activity (AID 2283039); details: primary human bronchial epithelial cells; actives raise or lower the signal
Summary of the method: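 uPAR levels were measured by ELISA after 24 h compound treatment of primary human bronchial epithelial cells, fitted in both directions relative to DMSO. Parallel SRB staining served as the cytotoxicity read-out.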

[13] = read-out: Interleukin-6 (IL6), IL6 (gene 3569); test: BSK_CASM3C_IL6: BioMAP Diversity Plus: CASM3C Assay for Interleukin-6 (IL6) Biomarker Activity for (AID 2283040); details: primary human coronary artery smooth muscle cells; actives raise or lower the signal
[14] = read-out: Tissue plasminogen activator (tPA), PLAT (gene 5327); test: BSK_BE3C_tPA: BioMAP Diversity Plus: BE3C Assay for Tissue plasminogen activator (tPA) Biomarker Activity (AID 2283041); details: primary human bronchial epithelial cells; actives raise or lower the signal;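 further: tPA level quantified by ELISA one day after compound addition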
Summary of the method: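 tPA measured by ELISA 24 h after dosing human primary bronchial epithelial cells (BE3C system). Changes in either direction were fitted against DMSO. Parallel cultures were stained with SRB to flag overt cytotoxicity.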

[15] = read-out: Human Leukocyte Antigen - DR isotype (HLADR), HLA-DRA (gene 3122); test: BSK_CASM3C_HLADR: BioMAP Diversity Plus: CASM3C Assay for Human Leukocyte Antigen - DR isotype (HLADR) Biomarker Activity (AID 2283043); details: primary human coronary artery smooth muscle cells; actives raise or lower the signal;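 further: cell-surface HLA-DR protein level quantified by ELISA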
[16] = read-out: Macrophage colony-stimulating factor (MCSF), CSF1 (gene 1435); test: BSK_CASM3C_MCSF: BioMAP Diversity Plus: CASM3C Assay for Macrophage colony-stimulating factor (MCSF) Biomarker Activity (AID 2283044); details: primary human coronary artery smooth muscle cells; actives raise or lower the signal;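 further: M-CSF protein amount quantified by ELISA after 24 h exposure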
[17] = read-out: Monocyte Chemoattractant Protein-1 (MCP1), CCL2 (gene 6347); test: BSK_CASM3C_MCP1: BioMAP Diversity Plus: CASM3C Assay for Monocyte Chemoattractant Protein-1 (MCP1) Biomarker Activity (AID 2283046); details: primary human coronary artery smooth muscle cells; actives raise or lower the signal;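 further: MCP-1 level quantified by ELISA 24 h after dosing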
[18] = BSK_CASM3C_Proliferation: Cell Proliferation Assessment in the BioMAP Diversity Plus: CASM3C Assay (AID 2283047); details: primary human coronary artery smooth muscle cells;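 further: sulforhodamine B total protein stain as relative cell number at 560 nm; sub-confluent cells exposed 48 h before staining; fitted both ways against DMSO so gain or loss of cell number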
[19] = read-out: Monokine induced gamma interferon (MIG), CXCL9 (gene 4283); test: BSK_CASM3C_MIG: BioMAP Diversity Plus: CASM3C Assay for Monokine induced gamma interferon (MIG) Biomarker Activity (AID 2283048); details: primary human coronary artery smooth muscle cells; actives raise or lower the signal;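 further: MIG protein level measured by ELISA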
[20] = read-out: serum amyloid A (SAA), SAA1 (gene 6288); test: BSK_CASM3C_SAA: BioMAP Diversity Plus: CASM3C Assay for serum amyloid A (SAA) Biomarker Activity (AID 2283049); details: primary human coronary artery smooth muscle cells; actives raise or lower the signal;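 further: SAA protein level quantified by ELISA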

Measured: AC50

CCCOC(=O)c1ccccc1C(=O)OCCC
inactive: [2] | [3] | [4] | [5] | [6] | [7] | [8] | [9] | [10] | [11] | [12] | [13] | [14] | [15] | [16] | [17] | [18] | [19] | [20]
active: [1] 20 µM

O=C(CCl)c1ccccc1
inactive: [5] | [7] | [12] | [14]
active: [1] 7.4 µM | [2] 10.9 µM | [3] 9.6 µM | [4] 20 µM | [6] 14.3 µM | [8] 9.98 µM | [9] 3.54 µM | [10] 29.9 µM | [11] 36.5 µM | [13] 12.7 µM | [15] 6.84 µM | [16] 12.9 µM | [17] 12.5 µM | [18] 2.44 µM | [19] 10.5 µM | [20] 14.6 µM

O=[N+]([O-])c1ccc(Cl)cc1
inactive: [1] | [2] | [3] | [4] | [5] | [6] | [7] | [8] | [9] | [10] | [11] | [12] | [13] | [14] | [15] | [16] | [17] | [18] | [19] | [20]

CC(C)(c1cc(Cl)c(O)c(Cl)c1)c1cc(Cl)c(O)c(Cl)c1
active: [1] 12.3 µM | [2] 20 µM | [3] 28.9 µM | [4] 9.54 µM | [5] 9.58 µM | [6] 29 µM | [7] 6.38 µM | [8] 30.2 µM | [9] 30.1 µM | [10] 7.58 µM | [11] 7.45 µM | [12] 5.31 µM | [13] 36.4 µM | [15] 27.9 µM | [16] 20 µM | [17] 32.6 µM | [18] 32.6 µM | [19] 32.9 µM | [20] 32.1 µM
inactive: [14]

COc1ccc(CO)cc1
inactive: [1] | [2] | [3] | [4] | [5] | [6] | [7] | [8] | [9] | [10] | [11] | [12] | [13] | [14] | [15] | [16] | [17] | [18] | [19] | [20]

C=CCN(CC=C)C(=O)C(Cl)Cl
inactive: [1] | [2] | [3] | [4] | [5] | [6] | [7] | [8] | [9] | [10] | [11] | [12] | [13] | [14] | [15] | [16] | [17] | [18] | [19] | [20]

Oc1ccc(C2(c3ccc(O)cc3)c3ccccc3-c3ccccc32)cc1
inactive: [5] | [14]
active: [1] 13.2 µM and 12 µM | [2] 17.2 µM and 20 µM | [3] 16 µM and 14.8 µM | [4] 6.97 µM and 8.38 µM | [6] 11.9 µM | [7] 5.04 µM and 5.03 µM | [8] 16.5 µM and 14.4 µM | [9] 6.91 µM and 7.37 µM | [10] 5.4 µM and 3.97 µM | [11] 5.44 µM and 5.43 µM | [12] 5.37 µM and 5.3 µM | [13] 9.02 µM and 4.73 µM | [15] 3.97 µM and 2.88 µM | [16] 11.1 µM and 20 µM | [17] 20 µM | [18] 32.4 µM and 32.9 µM | [19] 914 nM and 799 nM | [20] 20 µM

CC(C)CCCCCCCOC(=O)c1ccccc1C(=O)OCCCCCCCC(C)C
inactive: [1] | [2] | [3] | [4] | [5] | [6] | [7] | [8] | [9] | [10] | [11] | [12] | [13] | [14] | [15] | [16] | [17] | [18] | [19] | [20]

CC(C)COP(=O)(OCC(C)C)OCC(C)C
inactive: [1] | [2] | [3] | [4] | [5] | [6] | [7] | [8] | [9] | [10] | [11] | [12] | [13] | [14] | [15] | [16] | [17] | [18] | [19] | [20]

CC(C)(C)C(O)C(Oc1ccc(-c2ccccc2)cc1)n1cncn1 (stereo not given)
active: [1] 32.1 µM | [4] 31.7 µM | [6] 31.6 µM | [8] 31.8 µM | [9] 31.5 µM | [10] 6.71 µM | [13] 30.9 µM | [15] 31.3 µM | [16] 20 µM | [17] 29.2 µM | [18] 26.3 µM | [20] 20 µM
inactive: [2] | [3] | [5] | [7] | [11] | [12] | [14] | [19]
